Test results from PubChem BioAssay AID1259245 (Vanderbilt High Throughput Screening Facility, 2017).
The whole screen tested about 40,000 compounds, of which about 1,400 (3.5%) were called active.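 Rule for the calls: active = any of four per-well response measures lying three or more SD from its plate-wide compound average, in either direction; inactive = the rest, inconclusive results apart.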 Many of the other results were omitted from the sample, so actives are more common in it than they were.

What follows are molecules tested against Voltage-dependent calcium channel gamma-2 subunit (Mus musculus) + Glutamate receptor 2 (Rattus norvegicus) (UniProt O88602+P19491) (assay: modulators of GluA2-stargazin AMPA receptor complexes, primary screen, cell-based, membrane potential dye (AID 1259245)). Conditions: HEK293 GluA2+stargazin, membrane potential dye (FDSS), glutamate EC50, at 30 µM, hits were called plate by plate, in both directions; compound max-min signal: compound-alone response (agonism); glutamate slope, % of max: measured here: glutamate response slope, % max.
Voltage-dependent calcium channel gamma-2 subunit (Mus musculus) + Glutamate receptor 2 (Rattus norvegicus), sequence (O88602 whole entry, looked up): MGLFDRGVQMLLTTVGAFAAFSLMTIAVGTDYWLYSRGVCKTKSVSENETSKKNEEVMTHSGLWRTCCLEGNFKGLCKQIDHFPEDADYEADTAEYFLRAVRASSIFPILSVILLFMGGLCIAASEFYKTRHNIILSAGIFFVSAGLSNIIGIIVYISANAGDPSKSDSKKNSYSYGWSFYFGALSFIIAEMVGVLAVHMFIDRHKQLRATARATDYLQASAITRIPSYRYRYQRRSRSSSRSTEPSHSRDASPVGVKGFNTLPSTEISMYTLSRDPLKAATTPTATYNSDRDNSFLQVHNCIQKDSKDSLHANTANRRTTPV
Voltage-dependent calcium channel gamma-2 subunit (Mus musculus) + Glutamate receptor 2 (Rattus norvegicus), sequence (P19491 whole entry, looked up): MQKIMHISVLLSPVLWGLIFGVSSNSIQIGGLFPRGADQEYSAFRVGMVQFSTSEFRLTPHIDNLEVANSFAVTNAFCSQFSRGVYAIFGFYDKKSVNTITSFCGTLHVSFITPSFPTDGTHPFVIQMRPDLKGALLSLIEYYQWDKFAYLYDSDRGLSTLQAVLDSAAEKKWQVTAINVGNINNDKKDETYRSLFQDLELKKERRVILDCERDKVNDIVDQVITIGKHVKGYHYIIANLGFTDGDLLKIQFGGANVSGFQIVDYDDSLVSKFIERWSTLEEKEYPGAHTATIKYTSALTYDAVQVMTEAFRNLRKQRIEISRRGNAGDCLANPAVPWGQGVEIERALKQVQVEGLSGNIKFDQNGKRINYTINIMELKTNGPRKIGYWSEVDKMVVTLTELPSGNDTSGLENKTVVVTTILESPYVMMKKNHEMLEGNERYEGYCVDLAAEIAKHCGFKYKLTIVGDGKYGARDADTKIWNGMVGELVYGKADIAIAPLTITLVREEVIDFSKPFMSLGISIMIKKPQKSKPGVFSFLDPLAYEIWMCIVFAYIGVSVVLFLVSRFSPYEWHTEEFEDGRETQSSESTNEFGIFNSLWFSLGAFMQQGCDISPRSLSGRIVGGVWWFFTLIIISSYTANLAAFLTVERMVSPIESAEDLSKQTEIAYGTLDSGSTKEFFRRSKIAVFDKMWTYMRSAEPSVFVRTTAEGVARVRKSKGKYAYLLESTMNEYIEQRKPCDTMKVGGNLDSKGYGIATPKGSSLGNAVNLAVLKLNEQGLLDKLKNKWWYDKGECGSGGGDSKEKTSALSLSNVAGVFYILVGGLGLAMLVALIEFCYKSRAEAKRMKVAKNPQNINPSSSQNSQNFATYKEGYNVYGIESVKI

SMILES | compound max-min signal | glutamate response, % of max | glutamate slope, % of max [%]
Cc1nc2ccccc2c(=O)n1-c1cccc(NC(=O)CCC2CCCCC2)c1 | 0.0678 | 11% (inactive) | 28.2
CCN1CC(c2nc3ccccc3n2Cc2ccc(Cl)c(Cl)c2)CC1=O (stereo unspecified) | 0.144 | 41.2% (inactive) | 66.5
CCOC(=O)c1csc(NC(=O)c2cc(C)no2)n1 | 0.211 | 21.3% (active) | 37.1
C=CCN1CC(c2nc3ccccc3n2Cc2cccc(Cl)c2)CC1=O (stereo unspecified) | 0.132 | 29.6% (active) | 36.6
O=c1oc2ccc(Cl)cc2cc1S(=O)(=O)c1ccccc1F | 0.0854 | 39.3% (inactive) | 60
Cc1cc(Cl)cc2sc(N(CC3CCCO3)C(=O)CN(C)S(C)(=O)=O)nc12 (stereo unspecified) | 0.075 | 26.5% (inactive) | 51.3
O=C(CCn1ccc(=O)[nH]c1=O)N1CCN(c2ccc(-c3ccccn3)nn2)CC1 | 0.117 | 16.7% (inactive) | 21.1
Cc1cc(C)c(NC(=O)CN2CCN(c3nccn3-c3ccccc3F)CC2)c(C)c1 | 0.0429 | 8.38% (inactive) | 22.6
CC(=O)NCCn1ncc2c(N3CCN(c4ccccc4)CC3)ncnc21 | 0.109 | 30% (inactive) | 56.7
O=C(Nc1cccc(N2CCCCC2=O)c1)c1cc([N+](=O)[O-])ccc1Cl | 0.113 | 24.4% (inactive) | 52.2
COc1ccc(N(Cc2cccc(C)c2)S(=O)(=O)c2ccc3nnc(C)n3c2)cc1 | 0.0921 | 39% (inactive) | 70.3
Cc1nc(-c2ccccc2)sc1C(=O)NCCOc1ccc2nnc(-c3ccccc3)n2n1 | 0.0398 | 37.1% (inactive) | 49.7
CCCOc1ccc(N2CCN(C(=O)COc3ccc4ccccc4c3)CC2)nn1 | 0.0411 | 42.7% (inactive) | 61.1
COc1nn(C)cc1C(=O)NCCN1CCN(S(C)(=O)=O)CC1 | 0.0954 | 49.7% (inactive) | 63.9
CCOc1ccc2nc(NC(=O)c3ccc(S(=O)(=O)Nc4cccnc4)o3)sc2c1 | 0.179 | 32% (active) | 55.6
COC(=O)c1ccc(NC(=O)Cn2c(=O)n(C(C)C)c(=O)c3nscc32)cc1 | 0.116 | 34.2% (inactive) | 56.9
O=C(Nc1ccc2c(c1)OCO2)c1ccc(S(=O)(=O)N2CCCCCC2)cc1 | 0.123 | 36.1% (inactive) | 60.4
CCN1CC(c2nc3ccccc3n2Cc2ccccc2F)CC1=O (stereo unspecified) | 0.0186 | 31.3% (inactive) | 50
CN1CCc2c(sc(NC(=O)c3ccc(Br)cc3)c2-c2nc3ccccc3s2)C1 | 0.139 | 53.9% (inactive) | 74
Cc1cc(C)cc(-n2c(SCC#N)nc3cc(C(=O)NC4CCCC4)ccc3c2=O)c1 | 0.127 | 50.2% (inactive) | 72.1
COC(=O)c1c(NC(=O)CC2NCCNC2=O)sc(C)c1C (stereo unspecified) | 0.0942 | 53% (active) | 55.8
CN1CCN(c2ccc(-c3cccc(NC(=O)COc4ccc(F)cc4F)c3)nn2)CC1 | 0.0723 | 38.5% (inactive) | 60.1
O=S(=O)(NCC#CCN1CCc2ccccc2C1)c1ccc(Br)cc1 | 0.0488 | 43.9% (inactive) | 66.2
COC(=O)N1CCC(CNS(=O)(=O)c2ccc(OC(F)(F)F)cc2)CC1 | 0.114 | 39.2% (inactive) | 61.1

SMILES | compound max-min signal | glutamate response, % of max | glutamate slope, % of max [%]
O=[N+]([O-])c1cccc(CSc2nnc(-c3ccncc3)o2)c1 | 0.0611 | 20.8% (inactive) | 47.1
CCc1ccc(S(=O)(=O)N2CCN(c3ccc(Nc4cccc(C)n4)nn3)CC2)cc1 | 0.366 | 22.6% (active) | 37.7
O=S(=O)(c1ccc(C2CCCCC2)cc1)N1CCC(Cc2ccccc2)CC1 | 0.0564 | 25.6% (inactive) | 44.4
Cc1c(C)n2c3c(=O)n(C/C=C/c4ccccc4)c(=O)n(C)c3nc2n1-c1ccccc1O | 0.0773 | 13.8% (inactive) | 35.4
Cc1cc(C)c2c(n1)nn1c(NCC(C)C)cc(C)nc21 | 0.313 | 35.7% (active) | 52.5
Cc1ccc(NC(=O)CSC2=NC(C)(C)N=C2c2ccccc2)c(C)c1 | 0.112 | 41.7% (inactive) | 61.7
Cc1c(-c2ccccc2)c(=O)oc2c3c(ccc12)OCN(Cc1cccnc1)C3 | 0.117 | 15.5% (inactive) | 35
O=c1oc(-c2ccncc2)nc2c(Cl)cccc12 | 0.253 | 22.4% (active) | 51.7
CCN(CC)C(=O)C(=O)c1cn(CC(=O)N2CCOCC2)c2ccccc12 | 0.0509 | 31.2% (inactive) | 53.3
Cc1ccc2cc(CNc3ccccc3)c(=O)n(CC(=O)Nc3ccccc3C)c2c1 | 0.0993 | 29.6% (inactive) | 44.3
COc1ccc2c(=O)c(Oc3ccc(C(=O)N4CCN(c5ccccn5)CC4)cc3)c(C)oc2c1 | 0.0327 | 28.3% (active) | 56.7
CCCNC(=O)Cn1c(=O)c2c(N3CCN(C(=O)c4ccco4)CC3)c(C)cnc2n(C)c1=O | 0.127 | 48.2% (inactive) | 70
COc1ccc2c(c1)c(/C=C1\Oc3cc(O)cc(C)c3C1=O)cn2C | 0.239 | 23.6% (active) | 43.9
O=C(NC1CCCCCC1)c1ccc(S(=O)(=O)c2ccccc2)nc1 | 0.0387 | 28.2% (inactive) | 47.7
CCOc1ccccc1NC(=O)CSc1cc(N2CCC(C(=O)NC3CC3)CC2)ncn1 | 0.107 | 24% (inactive) | 50.5
CSc1ccccc1NC(=O)c1nc(-c2cnccn2)no1 | 0.143 | 23.2% (inactive) | 49.2
CCOC(=O)N1CCN(/C=C(\C#N)C(=O)Nc2ccccc2)CC1 | 0.158 | 47.6% (inactive) | 78
Cn1cccc1C(O)CNC(=O)C1(c2ccccc2)CCOCC1 (stereo unspecified) | 0.0879 | 49.3% (inactive) | 62.9
O=C(NCc1ccccc1)N1CCN(c2ccc(-c3ccncc3)nn2)CC1 | 0.115 | 17.8% (inactive) | 40.4
Cc1nc2ccccn2c1C(=O)Nc1ccc2c(c1)CC(=O)N2C | 0.213 | 46.6% (active) | 65.1
CN(C)S(=O)(=O)c1ccc(C(=O)Nc2ccc3c(c2)N(C(=O)c2ccco2)CC3)cc1 | 0.176 | 45.9% (inactive) | 62.8
O=C(Nc1onc2c1CCCC2)c1nc(-c2cnccn2)no1 | 0.128 | 29.1% (inactive) | 62.8
COc1nn(C)cc1C(=O)NCC(=O)Nc1cccc(C)c1C | 0.067 | -0.69% (active) | 4.95
C=CCNC(=O)NC1CCCCC1N1C(=O)CSC1=O (stereo unspecified) | 0.12 | 10.5% (inactive) | 45.6

SMILES | compound max-min signal | glutamate response, % of max | glutamate slope, % of max [%]
CN(C)S(=O)(=O)NCC#CCN1CCc2ccccc2C1 | 0.0659 | 38.5% (inactive) | 57.8
O=C(NC1CCc2ccccc21)c1nnn(-c2ccc(F)cc2)c1-c1ccncc1 (stereo unspecified) | 0.0259 | 18.1% (inactive) | 25.4
COc1ccc(-c2ccc(=O)n(CCCC(=O)Nc3ccccc3-c3ccccc3)n2)cc1 | 0.0404 | 21.1% (inactive) | 39
Cc1cccc(Nc2ccc(N3CCN(S(=O)(=O)c4cccs4)CC3)nn2)n1 | 0.445 | 13.5% (active) | 21.9
Cc1[nH]c(=O)[nH]c(=O)c1CC(=O)N1CCN(S(C)(=O)=O)CC1 | 0.153 | 46.3% (inactive) | 86.1
COc1ccc(C(=O)N2CCc3cc(S(=O)(=O)NC4CCCC4)ccc32)cc1 | 0.109 | 49% (inactive) | 67.4
CCOc1ccc(S(=O)(=O)NCC(O)c2ccsc2)cc1F (stereo unspecified) | 0.128 | 48.1% (inactive) | 69
O=S(=O)(/C=C/c1ccccc1)NCC#CCN1CCc2ccccc2C1 | 0.144 | 41.7% (active) | 55.5
COc1ccc(NC(=O)CCc2sc(C)nc2-c2cccs2)cc1OC | 0.123 | 37.8% (inactive) | 60.9
COC(=O)c1ccc(NC(=O)CSc2nc(-c3ccccc3)c(N)s2)cc1 | 0.12 | 38.3% (inactive) | 63
COc1cn(CC(=O)Nc2ccc(NC(C)=O)cc2)c(CSc2ncccn2)cc1=O | 0.0519 | 26.3% (inactive) | 40.3
O=C(NCC1(c2cccs2)CC1)Nc1c(F)cccc1F | 0.107 | 24.4% (inactive) | 44
CCOc1ccccc1NC(=O)Cn1nc(-c2cc(C)c(C)cc2C)ccc1=O | 0.0944 | 64% (inactive) | 97.5
COc1ccc(C(=O)Cn2nc(-c3ccco3)c3sc(N4CCOCC4)nc3c2=O)cc1OC | 0.102 | 27.5% (inactive) | 57
Cc1nn(C2CCS(=O)(=O)C2)c2nc(-c3ccccc3)cc(C(=O)Nc3ccc(F)cc3F)c12 (stereo unspecified) | 0.0886 | 43% (inactive) | 54.9
CCCOC(=O)CC1C(=O)NCCN1C(=S)NC(=O)c1cccc(Cl)c1 (stereo unspecified) | 0.102 | 20% (inactive) | 39.3
Cc1ccc(NC(=O)NCC(O)c2ccc(C(F)(F)F)cc2)cc1 (stereo unspecified) | 0.115 | 16.6% (inactive) | 47.8
COc1ccc(NC(C)=O)cc1NC(=O)c1ccc(=O)[nH]n1 | 0.159 | 38.5% (active) | 57.1
Cc1ccc([N+](=O)[O-])cc1NC(=O)C(=O)NCC(c1cccs1)N(C)C (stereo unspecified) | 0.155 | 57.6% (inactive) | 83.7
Cc1cc(NC(=O)c2ccc3c(c2)OCO3)n(-c2nc3c(cnn3-c3cccc(Cl)c3)c(=O)[nH]2)n1 | 0.15 | 27.3% (active) | 36
CCn1ccnc1N1CCN(C(=O)c2ccccc2Cl)CC1 | 0.0774 | 50% (inactive) | 67.4
CCOC(=O)c1cn(CC(=O)Nc2ccc(C)cc2Cl)c2nc(C)ccc2c1=O | 0.132 | 31.9% (inactive) | 51
COc1ccc(-c2cc3ccc4c(c3oc2=O)CN(C2CCS(=O)(=O)C2)CO4)cc1OC (stereo unspecified) | 0.083 | 20.7% (inactive) | 43.1
O=S(=O)(c1ccc2c(c1)CCCC2)N1CCN(c2ccc3nncn3n2)CC1 | 0.0592 | 23.2% (inactive) | 46.1
